Test results taken from PubChem BioAssay.

Experiment: TOR pathway RTG branch CIT2 reporter changes – S. cerevisiae, GFP fusion, multiplex flow cytometry, primary screen (AID 1870);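 note: barcoded CIT2-GFP strain pooled with four other GFP strains with rapamycin as positive control; median GFP fluorescence per well over plate mean of DMSO wells so 100% = DMSO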
Settings: S. cerevisiae CIT2-GFP expression, 3 h, at 10 µM, active compounds read high;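 active = percent response above a set limit, the screen-wide mean plus 3 SD (cut at about 130% in these data); inactive = the rest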

Percent response of DMSO control, inactive:
Cc1oc2cc(O)cc(O)c2c(=O)c1-c1ccc2c(c1)OCCCO2 88.2%
O=C(c1ccco1)N1CCCN(Cc2nc(-c3ccc4c(c3)OCO4)no2)CC1 106%
COc1ccc2nc(S(=O)Cc3ncc(C)c(OC)c3C)[nH]c2c1 (stereo unspecified) 99.7%
CSCCC(NC(C)=O)C(=O)Oc1ccc2c3c(c(=O)oc2c1)CCCC3 (stereo unspecified) 105%
CCOC(=O)C1NN=C(C(=O)c2ccccc2)C1c1ccc(Cl)cc1 (stereo unspecified) 91.3%
CSCCC(NC(=O)OC(C)(C)C)C(=O)Oc1ccc2c(=O)c(-c3ccc4c(c3)OCCO4)coc2c1 (stereo unspecified) 94.8%
COc1cc2c(cc1OC)/C(=C/c1ccc(Cl)cc1)C(=O)OC2 95.2%
COc1ccc(-c2coc3c(CN4CCOCC4)c(O)ccc3c2=O)cc1 109%
OCCC1CN(Cc2ccccc2-c2ccco2)CCN1C1CCCC1 (stereo unspecified) 93.1%
O=C(O)C1CCN(C(=O)COc2ccc3c4c(c(=O)oc3c2)CCC4)CC1 101%
Cc1ccc(C(=O)NCCNC(=O)c2ccccc2)cc1 88%
CC(=O)OCC(=O)[C@@]1(O)CC[C@H]2[C@@H]3CCC4=CC(=O)C=C[C@]4(C)[C@H]3[C@@H](O)C[C@@]21C 99.2%
CCCc1cc(C(N)=S)ccn1 101%
Cc1ccc(Cl)c(Nc2ccccc2C(=O)O)c1Cl 94.4%
COc1ccccc1/C=C/C(=O)OCCN1CCOCC1 114%
Fc1ccc(-c2cc(-c3ccccc3)nc(-n3cccn3)n2)cc1 99.3%
